Measurements as given in PubChem BioAssay (EPA / NIEHS).
Inconclusive results are not listed. The source made the active and inactive calls. Rule for the calls, unless noted: active = hit-call score of the fitted dose curve at least 0.9, where 1 is the maximum; inactive = score below 0.9.

What was measured:
[1] = ATG_NFI_CIS: Attagene CIS-FACTORIAL HepG2 Assay for human Nuclear Factor I (NFI) (AID 2282989); conditions: HepG2 cis-regulatory reporter, NFI response element transcription; actives raise or lower the signal
Method in brief: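 Multiplexed cis-reporter system in human HepG2 cells reports native TF activity as reporter mRNA induction 24 h post-dose. Fragments labelled with 6-FAM, HpaI-digested and resolved by capillary electrophoresis; activity fitted both directions versus DMSO.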

[2] = target: Myc proto-oncogene protein (Homo sapiens) (UniProt P01106); experiment: ATG_Myc_CIS: Attagene CIS-FACTORIAL HepG2 Assay for human Myelocytomatosis (Myc) Proto-Oncogene Transcription Factor (AID 2282990); conditions: HepG2, Attagene cis-reporter transcription factor activity; actives raise or lower the signal
Method in brief: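 HepG2 cells transiently transfected with multiple cis-promoter-driven reporter transcription units, so endogenous TF activity is read. After 24 h compound exposure, reporter mRNA was quantified by RT-PCR, 6-FAM labelling, HpaI digestion and capillary electrophoresis; bidirectional fit versus DMSO.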

[3] = ATG_NF_kB_CIS: Attagene CIS-FACTORIAL HepG2 Assay for human Nuclear Factor Kappa B (NF-kB) (AID 2282991); conditions: HepG2 Attagene cis-factorial NF-kB reporter mRNA; actives raise or lower the signal
Method in brief: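 Measures mRNA induction of an NF-kB-responsive cis-element reporter in HepG2 cells transfected with multiple reporter units, sampled 24 h post-dosing; quantified by fluorescence after RT-PCR and capillary electrophoresis, fitted for activation or inhibition against DMSO.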

[4] = ATG_NRF2_ARE_CIS: Attagene CIS-FACTORIAL HepG2 Assay for human Nuclear Factor Erythroid 2 Related Factor 2 (NFR2) response to Antioxidant Response Elements (ARE) (AID 2282992); conditions: HepG2 Attagene ARE/NRF2 reporter, transcription factor activity; actives raise or lower the signal;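 for AC50: reporter mRNA level measured by RT-PCR and capillary electrophoresis fluorescence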
Method in brief: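 Multiplexed reporter mRNA profiling in HepG2 after a 24 h chemical exposure. Curves fitted in both directions relative to DMSO negative control.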

[5] = ATG_Oct_MLP_CIS: Attagene CIS-FACTORIAL HepG2 Assay for human Octamer-Binding Transcription Factor (Oct) (AID 2282993); conditions: HepG2 Attagene cis-factorial Oct reporter, mRNA; actives raise or lower the signal
Method in brief: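 After 24 h compound exposure, transfected HepG2 cells were lysed for total RNA; reporter-specific cDNA was PCR-amplified, fluorescently labelled and sized by capillary electrophoresis. Bidirectional curve fitting used DMSO as baseline.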

[6] = target: human Peroxisome Proliferator-activated Receptor delta (PPARd), PPARD (gene 5467) (UniProt Q03181); experiment: ATG_PPARd_TRANS: Attagene TRANS-FACTORIAL HepG2 Assay for human Peroxisome Proliferator-activated Receptor delta (PPARd) (AID 2283002; active = hit-call score of the fitted dose curve at least 0.9, where 1 is the maximum)
Method in brief: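 HepG2 cells transiently transfected with multiplexed GAL4-UAS reporter units and exogenous chimeric NR-Gal4 proteins; 24 h compound exposure. Reporter mRNA measured by RT-PCR, 6-FAM labelling, HpaI digestion and capillary electrophoresis; gain of signal versus DMSO.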

[7] = target: Retinoic acid receptor alpha (Homo sapiens) (UniProt P10276); experiment: ATG_RARa_TRANS: Attagene TRANS-FACTORIAL HepG2 Assay for human Retinoic Acid Receptor alpha (RARa) (AID 2283005; active = hit-call score of the fitted dose curve at least 0.9, where 1 is the maximum)
Method in brief: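 HepG2 cells transiently transfected with multiple reporter units expressing chimeric RARα-GAL4 fusion, with GAL4-UAS-driven reporters. After 24 h compound exposure, reporter mRNA induction quantified by RT-PCR and capillary electrophoresis with fluorescent labeling; gain-of-signal fitted relative to DMSO control.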

[8] = target: Nuclear receptor subfamily 1 group I member 2 (Homo sapiens) (UniProt O75469); experiment: ATG_PXR_TRANS: Attagene TRANS-FACTORIAL HepG2 Assay for human Pregnane X Receptor (PXR) (AID 2283008; active = hit-call score of the fitted dose curve at least 0.9, where 1 is the maximum)
Method in brief: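 Measures mRNA induction of a GAL4-UAS-driven reporter in human HepG2 cells transiently expressing PXR fused to Gal4, following 24 h treatment. DMSO served as negative control and baseline.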

[9] = target: human Peroxisome Proliferator-activated Receptor alpha (PPARa), PPARA (gene 5465) (UniProt Q07869); experiment: ATG_PPARa_TRANS: Attagene TRANS-FACTORIAL HepG2 Assay for human Peroxisome Proliferator-activated Receptor alpha (PPARa) (AID 2283001; active = hit-call score of the fitted dose curve at least 0.9, where 1 is the maximum)
Method in brief: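 HepG2 cells transiently transfected with multiplexed GAL4-UAS reporter units and chimeric NR-Gal4 constructs were dosed for 24 h. Reporter mRNA was measured by RT-PCR with fluorescent labelling and capillary electrophoresis; gain of signal fitted against DMSO.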

[10] = target: human RAR-related Orphan Receptor beta (RORb), RORB (gene 6096) (UniProt Q92753); experiment: ATG_RORb_TRANS: Attagene TRANS-FACTORIAL HepG2 Assay for human RAR-related Orphan Receptor beta (RORb) (AID 2283010; active = hit-call score of the fitted dose curve at least 0.9, where 1 is the maximum)
Method in brief: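 HepG2 cells were transiently transfected with multiplexed GAL4-UAS reporter units expressing chimeric nuclear receptor–GAL4 proteins, then dosed for 24 h. Reporter mRNA was quantified by RT-PCR with fluorescent labelling and capillary electrophoresis; gain of signal was fitted relative to DMSO.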

[11] = target: Peroxisome proliferator-activated receptor gamma (Homo sapiens) (UniProt P37231); experiment: ATG_PPARg_TRANS: Attagene TRANS-FACTORIAL HepG2 Assay for human Peroxisome Proliferator-activated Receptor-gamma (PPARg) (AID 2283007; active = hit-call score of the fitted dose curve at least 0.9, where 1 is the maximum)
Method in brief: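 Gain-of-signal endpoint relative to DMSO, derived from reporter mRNA levels quantified by RT-PCR and capillary electrophoresis. Cells were HepG2 transiently expressing a chimeric NR-Gal4 construct with GAL4-UAS reporters, exposed to chemicals for 24 h.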

[12] = target: human Retinoic Acid Receptor gamma (RARg), RARG (gene 5916) (UniProt P13631); experiment: ATG_RARg_TRANS: Attagene TRANS-FACTORIAL HepG2 Assay for human Retinoic Acid Receptor gamma (RARg) (AID 2283009; active = hit-call score of the fitted dose curve at least 0.9, where 1 is the maximum)
Method in brief: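 HepG2 cells transiently transfected with multiplexed reporter units expressing chimeric RARg-GAL4 and GAL4-UAS-driven reporters; 24 h compound exposure. Reporter mRNA quantified by RT-PCR with fluorescent labelling and capillary electrophoresis; gain-of-signal fitted relative to DMSO baseline.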

[13] = target: Cellular tumor antigen p53 (Homo sapiens) (UniProt P04637); experiment: ATG_p53_CIS: Attagene CIS-FACTORIAL HepG2 Assay for human p53 Transcription Factor (AID 2282994); conditions: HepG2 p53 cis-element reporter, Attagene mRNA; actives raise or lower the signal
Method in brief: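 Multiplexed reporter mRNA assay in human HepG2 liver cells; cis-regulated units report endogenous factor activity. Values come from bidirectional curve fitting against DMSO negative control after 24 h treatment.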

[14] = BSK_3C_TissueFactor: BioMAP Diversity Plus: 3C Assay for Tissue Factor Biomarker Activity (AID 2282997); conditions: BioMAP 3C HUVEC, tissue factor biomarker readout; actives raise or lower the signal
Method in brief: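 Primary human umbilical vein endothelial cells in the 3C system were exposed to test chemical for 24 h, then Tissue Factor measured by ELISA. Activity was fitted bidirectionally against DMSO as negative control and baseline.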

[15] = BSK_3C_uPAR: BioMAP Diversity Plus: 3C Assay for Urokinase-type plasminogen activator receptor (uPAR) Biomarker Activity (AID 2282998); conditions: BioMAP 3C HUVEC, uPAR biomarker ELISA; actives raise or lower the signal
Method in brief: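 Values derive from bidirectional curve fitting relative to DMSO, which served as baseline of activity. uPAR was measured by ELISA in human umbilical vein endothelial primary cultures 24 h after compound addition.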

[16] = BSK_3C_VCAM1: BioMAP Diversity Plus: 3C Assay for Vascular cell adhesion molecule 1 (VCAM1) Biomarker Activity (AID 2282999); conditions: BioMAP 3C HUVEC, VCAM1 ELISA, cytokine-stimulated; actives raise or lower the signal
Method in brief: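 Human umbilical vein endothelial cells were dosed with compound for 24 h, after which cell-surface VCAM-1 was quantified by ELISA. Bidirectional curve fitting used DMSO as negative control and activity baseline.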

[17] = BSK_4H_Eotaxin3: BioMAP Diversity Plus: 4H Assay for Eotaxin 3 Biomarker Activity (AID 2283000); conditions: primary human endothelial cells (HUVEC); actives raise or lower the signal;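 note: CCL26 protein level quantified by ELISA in parallel with SRB cytotoxicity check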
Method in brief: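 HUVEC, 24 h post-dose, ELISA for Eotaxin-3/CCL26. Gain or loss of signal fitted bidirectionally vs DMSO baseline.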

[18] = read-out: Intercellular Adhesion Molecule 1 (ICAM1), ICAM1 (gene 3383); experiment: BSK_3C_ICAM1: BioMAP Diversity Plus: 3C Assay for Intercellular Adhesion Molecule 1 (ICAM1) Biomarker Activity (AID 2283003); conditions: primary human endothelial cells (HUVEC); actives raise or lower the signal
Method in brief: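 Primary human umbilical vein endothelial cells in the BioMAP 3C system were exposed to chemicals for 24 h, then ICAM-1 was quantified by ELISA. Activity was fitted bidirectionally against the DMSO negative control baseline.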

[19] = BSK_3C_Proliferation: Cell Proliferation Assessment in the BioMAP Diversity Plus: 3C Assay (AID 2283006); conditions: primary human endothelial cells (HUVEC)
Method in brief: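 Human umbilical vein endothelial cells were grown sub-confluent and exposed to chemical for 48 h, then fixed with 10% TCA and stained with 0.1% sulforhodamine B; absorbance at 560 nm gave relative cell number, fitted bidirectionally against DMSO baseline.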

[20] = target: human Retinoic Acid Receptor beta (RARb), RARB (gene 5915) (UniProt P10826); experiment: ATG_RARb_TRANS: Attagene TRANS-FACTORIAL HepG2 Assay for human Retinoic Acid Receptor beta (AID 2283004; active = hit-call score of the fitted dose curve at least 0.9, where 1 is the maximum)
Method in brief: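 HepG2 cells transiently transfected with multiplexed GAL4-UAS reporter units expressing chimeric NR–Gal4 fusions; 24 h compound exposure. Reporter mRNA quantified by RT-PCR, 6-FAM labelling, HpaI digestion and capillary electrophoresis; gain-of-signal fitted against DMSO baseline.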

Measured: AC50

human Peroxisome Proliferator-activated Receptor alpha (PPARa), PPARA (gene 5465), sequence (Q07869 whole entry, looked up, the tested form may be a part): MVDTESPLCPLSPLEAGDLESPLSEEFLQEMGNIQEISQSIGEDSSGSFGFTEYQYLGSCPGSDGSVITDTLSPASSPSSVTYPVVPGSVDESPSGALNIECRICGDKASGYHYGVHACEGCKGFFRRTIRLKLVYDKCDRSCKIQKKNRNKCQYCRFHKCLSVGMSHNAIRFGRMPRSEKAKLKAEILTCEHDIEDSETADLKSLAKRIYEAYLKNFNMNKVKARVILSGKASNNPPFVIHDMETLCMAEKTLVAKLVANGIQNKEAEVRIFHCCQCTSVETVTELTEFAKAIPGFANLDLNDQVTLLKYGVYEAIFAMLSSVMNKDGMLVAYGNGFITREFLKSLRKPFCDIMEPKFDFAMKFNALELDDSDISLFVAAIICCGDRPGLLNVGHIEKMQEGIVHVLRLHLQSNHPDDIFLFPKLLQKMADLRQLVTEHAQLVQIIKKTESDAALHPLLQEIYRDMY
Cellular tumor antigen p53 (Homo sapiens), sequence (P04637 whole entry, looked up): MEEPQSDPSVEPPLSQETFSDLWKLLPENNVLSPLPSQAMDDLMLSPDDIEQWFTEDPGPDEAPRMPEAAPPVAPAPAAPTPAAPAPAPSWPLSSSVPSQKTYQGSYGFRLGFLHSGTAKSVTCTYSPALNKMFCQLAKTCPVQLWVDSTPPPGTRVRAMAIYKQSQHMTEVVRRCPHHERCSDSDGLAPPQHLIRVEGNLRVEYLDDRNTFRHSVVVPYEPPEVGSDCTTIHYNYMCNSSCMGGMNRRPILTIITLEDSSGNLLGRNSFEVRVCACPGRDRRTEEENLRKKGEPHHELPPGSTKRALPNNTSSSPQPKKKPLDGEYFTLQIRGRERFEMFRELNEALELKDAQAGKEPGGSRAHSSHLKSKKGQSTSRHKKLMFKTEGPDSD
human Peroxisome Proliferator-activated Receptor delta (PPARd), PPARD (gene 5467), sequence (Q03181 whole entry, looked up, the tested form may be a part): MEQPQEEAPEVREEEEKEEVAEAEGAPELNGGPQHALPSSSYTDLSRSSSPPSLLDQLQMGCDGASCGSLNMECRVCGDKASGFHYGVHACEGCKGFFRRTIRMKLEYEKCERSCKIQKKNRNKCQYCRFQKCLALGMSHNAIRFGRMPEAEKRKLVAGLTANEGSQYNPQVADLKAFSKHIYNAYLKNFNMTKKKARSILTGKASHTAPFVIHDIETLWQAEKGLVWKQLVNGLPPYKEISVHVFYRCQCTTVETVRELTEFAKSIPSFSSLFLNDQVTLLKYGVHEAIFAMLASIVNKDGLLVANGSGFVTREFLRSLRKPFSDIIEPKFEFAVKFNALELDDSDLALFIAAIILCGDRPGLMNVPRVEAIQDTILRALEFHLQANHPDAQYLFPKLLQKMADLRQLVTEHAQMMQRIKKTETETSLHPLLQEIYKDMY
human RAR-related Orphan Receptor beta (RORb), RORB (gene 6096), sequence (Q92753 whole entry, looked up, the tested form may be a part): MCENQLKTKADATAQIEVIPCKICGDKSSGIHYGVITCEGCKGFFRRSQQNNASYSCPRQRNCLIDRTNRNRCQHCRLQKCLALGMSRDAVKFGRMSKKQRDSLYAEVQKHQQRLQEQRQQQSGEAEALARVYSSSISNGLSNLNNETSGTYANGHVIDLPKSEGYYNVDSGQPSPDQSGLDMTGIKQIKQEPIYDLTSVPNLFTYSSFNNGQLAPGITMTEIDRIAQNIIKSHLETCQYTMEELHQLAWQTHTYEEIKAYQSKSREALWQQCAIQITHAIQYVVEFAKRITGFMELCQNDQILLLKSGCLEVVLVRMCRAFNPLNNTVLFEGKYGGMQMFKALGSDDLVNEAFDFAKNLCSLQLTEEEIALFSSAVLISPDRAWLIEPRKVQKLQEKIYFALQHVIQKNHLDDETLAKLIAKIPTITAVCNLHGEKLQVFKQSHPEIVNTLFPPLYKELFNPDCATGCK
Peroxisome proliferator-activated receptor gamma (Homo sapiens), sequence (P37231 whole entry, looked up, the tested form may be a part): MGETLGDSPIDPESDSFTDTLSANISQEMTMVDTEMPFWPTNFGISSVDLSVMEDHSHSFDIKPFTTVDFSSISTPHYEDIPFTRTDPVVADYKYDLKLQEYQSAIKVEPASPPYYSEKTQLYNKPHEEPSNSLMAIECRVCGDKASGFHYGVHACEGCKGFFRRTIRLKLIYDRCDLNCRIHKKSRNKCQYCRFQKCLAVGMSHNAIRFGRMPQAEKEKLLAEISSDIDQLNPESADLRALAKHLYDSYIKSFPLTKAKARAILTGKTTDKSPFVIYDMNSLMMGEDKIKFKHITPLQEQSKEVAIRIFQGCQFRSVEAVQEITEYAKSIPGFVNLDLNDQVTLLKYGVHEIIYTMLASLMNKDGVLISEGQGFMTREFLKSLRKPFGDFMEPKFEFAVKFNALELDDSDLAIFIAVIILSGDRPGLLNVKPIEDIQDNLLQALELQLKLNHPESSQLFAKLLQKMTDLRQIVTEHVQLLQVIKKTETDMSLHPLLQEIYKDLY
Nuclear receptor subfamily 1 group I member 2 (Homo sapiens), sequence (O75469 whole entry, looked up, the tested form may be a part): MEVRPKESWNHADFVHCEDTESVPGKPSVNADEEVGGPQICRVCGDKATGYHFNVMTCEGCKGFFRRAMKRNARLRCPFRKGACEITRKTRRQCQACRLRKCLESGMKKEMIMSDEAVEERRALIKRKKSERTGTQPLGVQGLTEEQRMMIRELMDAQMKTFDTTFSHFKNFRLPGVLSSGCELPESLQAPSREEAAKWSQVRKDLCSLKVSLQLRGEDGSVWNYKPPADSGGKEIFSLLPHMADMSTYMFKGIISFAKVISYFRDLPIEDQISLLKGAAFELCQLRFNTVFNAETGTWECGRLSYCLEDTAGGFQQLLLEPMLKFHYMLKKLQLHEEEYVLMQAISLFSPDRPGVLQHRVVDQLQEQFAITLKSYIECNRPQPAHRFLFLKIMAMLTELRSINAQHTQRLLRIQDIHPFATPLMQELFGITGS
human Retinoic Acid Receptor gamma (RARg), RARG (gene 5916), sequence (P13631 whole entry, looked up, the tested form may be a part): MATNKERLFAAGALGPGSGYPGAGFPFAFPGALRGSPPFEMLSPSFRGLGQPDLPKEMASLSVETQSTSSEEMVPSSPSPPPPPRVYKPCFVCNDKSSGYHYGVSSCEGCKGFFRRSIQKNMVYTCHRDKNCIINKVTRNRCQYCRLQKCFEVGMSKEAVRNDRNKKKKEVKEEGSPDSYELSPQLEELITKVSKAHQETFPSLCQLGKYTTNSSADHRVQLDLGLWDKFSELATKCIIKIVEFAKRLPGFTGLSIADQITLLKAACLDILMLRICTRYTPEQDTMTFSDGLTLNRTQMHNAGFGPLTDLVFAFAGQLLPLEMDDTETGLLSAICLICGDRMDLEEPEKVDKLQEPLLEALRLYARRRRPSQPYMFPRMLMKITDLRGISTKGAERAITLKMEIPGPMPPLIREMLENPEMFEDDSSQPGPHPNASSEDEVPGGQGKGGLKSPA
Myc proto-oncogene protein (Homo sapiens), sequence (P01106 whole entry, looked up): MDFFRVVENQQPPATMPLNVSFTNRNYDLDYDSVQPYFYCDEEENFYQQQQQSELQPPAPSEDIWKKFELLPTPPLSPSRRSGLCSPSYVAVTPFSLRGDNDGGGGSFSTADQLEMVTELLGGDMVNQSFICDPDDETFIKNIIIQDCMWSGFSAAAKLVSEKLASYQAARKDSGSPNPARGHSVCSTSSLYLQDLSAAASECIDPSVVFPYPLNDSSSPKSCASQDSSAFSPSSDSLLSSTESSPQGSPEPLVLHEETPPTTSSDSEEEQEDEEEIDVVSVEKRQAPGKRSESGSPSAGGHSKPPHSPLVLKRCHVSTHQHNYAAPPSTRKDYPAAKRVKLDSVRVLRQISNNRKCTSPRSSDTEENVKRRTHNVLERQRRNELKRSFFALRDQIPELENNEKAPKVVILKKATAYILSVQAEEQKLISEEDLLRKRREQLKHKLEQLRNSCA
Retinoic acid receptor alpha (Homo sapiens), sequence (P10276 whole entry, looked up, the tested form may be a part): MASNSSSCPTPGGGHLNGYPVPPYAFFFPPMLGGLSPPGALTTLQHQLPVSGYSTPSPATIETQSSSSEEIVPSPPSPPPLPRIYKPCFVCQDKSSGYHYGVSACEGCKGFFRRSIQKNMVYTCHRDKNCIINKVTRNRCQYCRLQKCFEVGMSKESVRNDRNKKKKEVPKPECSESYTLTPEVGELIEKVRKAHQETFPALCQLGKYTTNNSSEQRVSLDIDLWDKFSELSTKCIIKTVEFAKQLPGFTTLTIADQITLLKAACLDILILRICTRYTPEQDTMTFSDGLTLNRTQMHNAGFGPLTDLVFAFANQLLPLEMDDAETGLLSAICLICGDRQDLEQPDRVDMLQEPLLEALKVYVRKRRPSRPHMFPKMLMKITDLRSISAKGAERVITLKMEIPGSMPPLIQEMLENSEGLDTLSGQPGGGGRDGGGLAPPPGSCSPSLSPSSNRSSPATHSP
human Retinoic Acid Receptor beta (RARb), RARB (gene 5915), sequence (P10826 whole entry, looked up, the tested form may be a part): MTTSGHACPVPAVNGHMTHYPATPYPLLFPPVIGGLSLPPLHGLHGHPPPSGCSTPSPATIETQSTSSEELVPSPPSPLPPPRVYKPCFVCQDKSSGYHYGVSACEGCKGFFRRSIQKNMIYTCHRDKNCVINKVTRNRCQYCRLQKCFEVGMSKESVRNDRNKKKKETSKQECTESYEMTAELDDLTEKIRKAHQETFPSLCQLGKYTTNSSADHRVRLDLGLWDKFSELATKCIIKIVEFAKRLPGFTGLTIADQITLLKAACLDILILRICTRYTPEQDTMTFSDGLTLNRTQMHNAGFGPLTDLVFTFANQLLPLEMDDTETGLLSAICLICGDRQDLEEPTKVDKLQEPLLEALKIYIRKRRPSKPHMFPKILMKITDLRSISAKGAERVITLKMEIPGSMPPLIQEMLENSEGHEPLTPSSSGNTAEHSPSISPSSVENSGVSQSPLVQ

CC(C)(Oc1ccc(CCNC(=O)c2ccc(Cl)cc2)cc1)C(=O)O
inactive: [1] | [2] | [3] | [4] | [5]
active: [6] 79.4 µM

[Ca+2]
inactive: [1] | [2] | [3] | [4] | [5] | [6] | [7] | [8]

OCc1cccnc1
inactive: [1] | [2] | [3] | [4] | [5] | [9] | [10]

Cc1c(N(C)C)c(=O)n(-c2ccccc2)n1C
inactive: [1] | [2] | [3] | [4] | [5] | [9] | [8] | [10]

CCCCC[Si](OCC)(OCC)OCC
active: [8] 7.48 µM
inactive: [1] | [2] | [3] | [4] | [5] | [7] | [11] | [12]

Cc1ncc([N+](=O)[O-])n1C
inactive: [1] | [2] | [4] | [5] | [13] | [9] | [6] | [8] | [10]

O=CCCc1ccccc1
inactive: [1] | [2] | [3] | [9] | [12]
active: [4] 38 µM

CC1=CCC(O)(C(C)C)CC1 (stereo unspecified)
inactive: [1] | [2] | [4] | [5] | [13] | [9] | [6] | [8] | [10]

COC(=O)c1ccc(C)cc1
active: [8] 9.06 µM
not listed: [3] | [6] | [7] | [9] | [11] | [12] | [20]
inactive: all other assays above

CCCCCC(=O)OCCc1ccccc1
inactive: [1] | [2] | [4] | [5] | [13] | [9] | [11] | [8]

O=C1NC(=O)c2ccccc21
inactive: [1] | [2] | [3] | [4] | [9] | [11] | [10]

CCCCNC(=O)NS(=O)(=O)c1ccc(N)cc1
inactive: [1] | [2] | [3] | [4] | [13] | [7] | [12]

CCOC(=O)c1ccccc1OC
inactive: [1] | [2] | [3] | [4] | [6] | [20] | [12]

O=C(O)c1cccc(C(F)(F)F)c1
inactive: [1] | [2] | [4] | [5] | [13] | [9] | [11]
